SW480 rerep: DNA re-replication induction in SW480 cells. SW480 DNA re-replication, Hoechst DNA content imaging, 48 h. Potency, µM (highest dose often 46.1 µM), for inactives: at the top dose re-replication activation, actives largely listed as activators. 340,000 tested, 1.8% active. AID 624297; note: potency is the fitted concentration of half-maximal effect; % of control where 0% means no effect; nearly all actives have a fitted effect of over 55% in size
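250 cells/well; 23 nL cpd via pin tool; 48 hr, 37 C, 5% CO2; Hoechst 40 min; imager read of total nuclear intensity, ex 405/em 500-530 nm.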
KB-V1 MDR tox: kills drug-selected multidrug resistant KB-V1 cells; AID 1347076; 400,000 tested, 3.4% active; Potency, µM (titrated, usually from 46.1 µM), hits mostly cytotoxic; KB-V1 MDR cells viability, CellTiter-Glo, 72 h; note: potency is the fitted concentration of half-maximal effect; % is set by controls: 0 for no effect and ±100 for the full control effect; nearly all actives have a fitted effect of over 60% in size
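Following 72 h at 37 degrees C with compound, KB-V1 cell viability was read by CellTiter-Glo luminescence, medium being phenol-red-free DMEM plus 10% FBS; concentration-response parameters came from normalized, curve-fitted qHTS data.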
D3 antag: D3 dopamine receptor (human) antagonism. P35462. D3R cells, DiscoveRx beta-arrestin luminescence, antagonist mode; stronger effect = lower value. max response, negative = inhibition, %. 360,000 tested, 2.5% active. AID 652054; in the data active = max response below about -50%; inconclusive = no clear call, values can overlap the other calls; note: % is set by controls: 0 for no effect and ±100 for the full control effect
Target sequence (P35462 whole entry, looked up): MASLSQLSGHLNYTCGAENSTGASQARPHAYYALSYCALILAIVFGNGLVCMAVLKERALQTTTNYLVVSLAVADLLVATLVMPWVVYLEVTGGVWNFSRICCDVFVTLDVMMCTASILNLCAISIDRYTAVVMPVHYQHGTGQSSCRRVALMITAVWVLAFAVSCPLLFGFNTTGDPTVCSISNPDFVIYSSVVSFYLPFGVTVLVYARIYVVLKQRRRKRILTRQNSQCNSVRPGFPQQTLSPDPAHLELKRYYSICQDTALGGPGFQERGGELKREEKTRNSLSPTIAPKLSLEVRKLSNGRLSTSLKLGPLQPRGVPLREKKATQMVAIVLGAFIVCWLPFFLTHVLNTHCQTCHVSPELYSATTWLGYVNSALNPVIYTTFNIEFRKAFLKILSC
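Cells expressing the human receptor were seeded at 1500 cells/well, incubated overnight at 37 degrees C in 5% CO2, then exposed to library compounds with dopamine controls for 90 minutes at 37 degrees C before luminescent detection.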
MCF10A rereplic: inducers of DNA re-replication in MCF 10A breast cells; MCF 10A DNA re-replication, Hoechst nuclear intensity, 48 h; 350,000 tested, 2.9% active; Potency, µM (titrated, usually from 46.1 µM), for the others: at the top dose activity, positive = re-replication, usual class: activators; AID 624296; note: potency is the fitted concentration of half-maximal effect; % of control where 0% means no effect; nearly all actives have a fitted effect of over 50% in size
DRD3 agonist: D3 dopamine receptor (human) agonism. max activation, %. P35462. D3R DiscoveRx beta-arrestin cells, luminescence, 90 min. AID 652048. 410,000 tested, 0.58% active; in the data active = max activation above about 30%; note: 0% is about no effect
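Agonist-mode cell screen: cells plated at 1500/well and incubated overnight at 37 °C, then exposed to library compounds for 90 min at 37 °C. Detection reagent was added for 30–60 min at room temperature, and luminescence was read.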
KB-3-1 tox: KB-3-1 parental cell cytotoxicity; KB-3-1 viability, CellTiter-Glo ATP luminescence, 72 h; Potency, µM (doses to about 46.1 µM), actives largely listed as cytotoxic; AID 1347075; 400,000 tested, 1.4% active; note: potency is the fitted concentration of half-maximal effect; % is set by controls: 0 for no effect and ±100 for the full control effect; nearly all actives have a fitted effect of over 60% in size
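Parental KB-3-1 viability, qHTS format: 72 h compound exposure, 37 °C; CellTiter-Glo; media-only wells and DMSO plates as controls; concentration-effect fits on corrected data.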
* hit, by the source's call; i = inactive; ? = inconclusive; nt = no result given. Hits are enriched below; roughly 8.9% of the tested compounds scored in any of these assays. Unless noted, calls come from the whole dose curve; as a rule, active = well fitted curve in the direction sought with a large enough effect; inconclusive = small, poorly fitted or top-dose-only effect, or another doubt; inactive = no such curve, though single readings can be large; an effect the other way counts as inactive or inconclusive.

SMILES	SW480 rerep	KB-V1 MDR tox	D3 antag	MCF10A rereplic	DRD3 agonist	KB-3-1 tox
NC(=O)CC(CC(=O)OCc1ccccc1)c1ccccc1 (stereo not drawn)	-4.5%	i	-1.8	-1.5%	-4.8	i
C/C(=N/Nc1cc(-c2ccccc2)nc(-c2ccccc2)n1)c1ccc(O)cc1	-2.3%	18.4µM*	4.6	18.4µM*	19.0	?
CCCCNC(=O)NC1(C(F)(F)F)Oc2ccccc2O1	-2.4%	i	-0.1	?	1.8	?
COc1ccc(NC(=O)COc2ccc(-n3cnnn3)cc2)cc1OC	281.8%	i	-7.8	1.9%	-14.1	i
CCOC(=O)c1c(-c2ccccc2)csc1NC(=O)CSc1nnc(C)s1	-9.1%	?	69.9	?	16.2	?
Cc1ccc(OCCCOc2cccc3cccnc23)cc1C	9.5%	i	6.8	25.3%	8.1	i
Cc1ccc2[nH]c(CSc3nnc(COc4ccccc4C)n3C)cc(=O)c2c1	nt	i	nt	nt	2.9	?
O=Cc1ccc2[nH]ccc2c1	nt	i	nt	nt	nt	i
OC[C@@H](O)C(O)[C@H](O)CO	nt	nt	nt	nt	-11.5	nt
CCOC(=O)c1cccc(NC(=O)Nc2c(C)n(C)n(-c3ccccc3)c2=O)c1	nt	i	nt	nt	3.4	i
Cc1cccc(C(=O)NCC(=O)N2CCN(S(=O)(=O)c3cc(C)ccc3C)CC2)c1	0.8%	?	1.2	?	5.6	i
COC(=O)c1sccc1NC(=O)NC1CCCCC1	?	i	-51.0*	0.5%	6.9	?
COc1ccc(C(CNC(=O)C(C)(C)Oc2ccc(Cl)cc2)N2CCCCC2)cc1 (stereo not drawn)	-2.1%	?	-82.6*	9.9%	-13.6	i
COc1cccc(CNC(=O)C2CCN(S(=O)(=O)c3ccc4c(c3)CCCN4C(C)=O)CC2)c1	nt	?	nt	nt	6.8	i
CC(C)(C)c1cc(NC(=O)Nc2ccc(Cl)cc2Cl)no1	-37.8%	i	0.5	18.4µM*	4.5	i
COCc1cc(C)nc(SCC(=O)Nc2ccccc2N2CCOCC2)c1C#N	?	i	-8.9	20.6µM*	1.0	i
COc1ccc(C(=O)N2CCN(Cc3cc(=O)n4nc(-c5ccccc5C)sc4n3)CC2)cc1OC	nt	i	nt	nt	-6.9	i
CCCN1C2CCCC1CC(NC(=O)c1ccccc1OCC)C2 (stereo not drawn)	-0.7%	i	?	6.6%	-6.0	i
O=C1CCC2CN3CCc4c([nH]c5ccccc45)C3CC2C1 (stereo not drawn)	nt	i	-89.5*	nt	-11.8	i
COC(=O)c1ccc(CN2CCC(CO)(Cc3cccc(OC)c3)CC2)cc1	16.3%	i	-79.8*	?	-9.0	i
C=CCn1cc(/C=N/Nc2nc3ccccc3[nH]2)c2ccccc21	20.2%	?	-69.9*	?	-32.3	i
Cc1ccc(Oc2ncc(CN3CCOCC3)s2)cc1	-2.8%	i	-29.4	-4.3%	-0.4	i
Cc1cc(C)c(Cn2c(=O)n(CCCCC(=O)NCc3ccccc3Cl)c(=O)c3ccccc32)c(C)c1	nt	i	nt	nt	-13.2	i
O=CN/N=C/c1c(O)ccc2ccccc12	18.0%	?	10.5	1.4%	-1.2	7.31µM*
O=c1cc(C(F)(F)F)c2sc(N3CCCCC3)nc2[nH]1	1.6%	i	-57.4*	12.8%	2.3	i
SMILES	SW480 rerep	KB-V1 MDR tox	D3 antag	MCF10A rereplic	DRD3 agonist	KB-3-1 tox
CN(C)c1ccc(C2C=Cc3ccccc32)c2ccccc12 (stereo not drawn)	nt	i	nt	nt	nt	i
N[C@@H](CSSC[C@H](N)C(=O)O)C(=O)O	nt	nt	nt	nt	8.1	nt
O=C1CCNc2cc3ccccc3cc21	?	?	-4.2	-2.3%	-2.6	23.1µM*
CCCNC(=O)C1CCC(Cn2c(=O)c3sccc3n(CC(=O)N3CCCC(C)C3)c2=O)CC1 (stereo not drawn)	nt	i	nt	nt	1.1	i
CCOc1cc(S(=O)(=O)NCc2ccc3c(c2)OCO3)c(C)cc1C	-9.6%	i	15.3	-6.2%	-2.1	i
O=C(NC1CCN(Cc2ccccc2)CC1)c1cccc(S(=O)(=O)Nc2ccc(SC(F)F)cc2)c1	?	i	-100.7*	1.4%	-25.7	?
CCOC(=O)N1CCN(S(=O)(=O)c2ccc(C(=O)Nc3nnc(C)o3)cc2)CC1	-1.2%	i	-51.5*	-5.2%	-16.9	i
COc1ccc([N+](=O)[O-])cc1NC(=O)Nc1cccc(Cl)c1	?	2.91µM*	-26.8	-0.2%	-8.5	5.17µM*
OCCCNc1c2ccccc2nc2ccccc12	?	?	-14.0	-4.7%	-10.9	8.2µM*
O=C(Nc1nc2ccccc2n1Cc1ccc(Cl)cc1)c1ccco1	3.0%	i	-60.0*	?	-1.8	i
CCOC(=O)N=S(N)(=O)c1ccccc1 (stereo not drawn)	-8.3%	i	15.6	-0.7%	32.2*	i
Cc1c(C(=O)Nc2ccc(-c3nnc4n3CCCCC4)cc2)oc2ccc(Br)cc12	-15.0%	8.2µM*	10.5	5.5%	-4.5	i
O=C(Nc1ccc(F)cc1)NC1(C(=O)NCc2ccco2)CCCCC1	0.2%	i	5.7	16.7%	1.0	i
CCCCN(C(=O)NC(=O)Nc1nc2ccc(OC)cc2s1)S(C)(=O)=O	?	9.2µM*	-12.4	-8.3%	-8.4	?
O=C(Nc1ccccc1Br)c1cc(S(=O)(=O)NC2CCCCC2)ccc1F	nt	nt	nt	nt	-6.6	nt
COc1cc(NS(=O)(=O)c2ccc(Br)s2)cc(OC)c1	0.5%	16.4µM*	-7.6	5.2%	-27.2	?
COc1ccc2cc(-c3nnc(Nc4ccccc4)s3)c(=O)oc2c1	nt	i	nt	nt	-3.8	i
CN1CCN(c2nc(-c3ccco3)cc(C(F)(F)F)n2)CC1	-1.4%	i	-92.0*	-13.1%	-31.8	i
COc1ccccc1N1CCN(CC(O)COc2cccc3ccccc23)CC1 (stereo not drawn)	?	?	-99.3*	-4.1%	-74.3	i
COc1ccc(NC(=O)Cc2ccc(Cl)cc2)cc1NC(=O)c1ccco1	7.5%	7.31µM*	-20.7	10.9%	-3.9	i
C=CCc1ccccc1OCC(O)CN1CCN(c2ccccc2OC)CC1 (stereo not drawn)	23.4%	?	-138.6*	?	-12.1	i
COc1ccc(/C=N/NC(=O)c2cccc(OC(F)(F)C(F)F)c2)cc1O	-8.3%	i	-76.1*	17.1%	-14.7	i

From PubChem BioAssay
